From PubChem BioAssay (NCI) come the findings set out here.

About 79,000 compounds went through this panel and 15% of them were active in at least one assay; those are over-represented in the sample as a whole. A number with no mark means an inactive call. Rule as the data show it: active = growth inhibition above about 70%; inactive = the rest.

The assay can be described thus: NCI Yeast Anticancer Drug Screen. Data for the mlh1 rad18 strain (AID 175). Particulars: S. cerevisiae mlh1 rad18 strain growth inhibition; at 50.0 µM; hits give high values. The essentials: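 In this whole-cell yeast screen, a strain with altered DNA damage repair is challenged with compound, and its growth is measured against matched vehicle-treated controls.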
`COC(=O)/C=C\CC(=O)OC`: the growth inhibition is -0.65%.
For `C/C(=N\NC(=S)N1CCC(C2CCN(C(=S)N/N=C(\C)c3ccccn3)CC2)CC1)c1ccccn1`, the growth inhibition is -27.4%.
As for `CC1CCCN2C(=O)CN(Cc3ccccc3)CC(=O)N12` (centres undefined), the growth inhibition was -4.45%.
Next, `CC1CC(O)CC(C)(C)C1.CC1CC(O)CC(C)(C)C1.CC1CC(O)CC(C)(C)C1.CC1CC(O)CC(C)(C)C1.[Ti]` (centres undefined): 31.9%; `NNC(=Nc1ccccc1)SCc1ccccc1`: -30.9%; `O=C(OC(=O)c1ccc(Cl)cc1)c1ccc(Cl)cc1`: -7.35%.
Regarding `Clc1ccccc1C(Nc1nc2ccccc2s1)Nc1nc2ccccc2s1`, the growth inhibition was 17.4%.
For `CCCCCCCCCCN(CCCCCCCCCC)C(C)C(O)c1ccc2cc(Br)c3ccccc3c2c1` (centres undefined), the growth inhibition was -14.3%.
On to `O=CC(O)C(O)C(O)C(O)COC(=S)OCC(O)C(O)C(O)C(O)C=O` (centres undefined) (tested in a mixture with another compound), for which the growth inhibition is -4.25%.
Next, `COc1ccc(/C=N/Nc2nc3ccccc3s2)cc1`: 25.6%; `CCCCOC1NC(=O)NC(=O)C1(F)C(=O)OCC` (centres undefined): -0.85%; `Nc1ccccc1N/N=C/c1ccccc1`: 5.25%.
As to `CC12CCC(=O)C=C1CCC1C2CCC2(C)C1CCC2(O)C(=O)Cn1c(=O)cc[nH]c1=O` (centres undefined), the growth inhibition is 11.5%.
Turning to `C/C(CC(=O)NC1=CC=C(NC(=O)C/C(C)=N\Nc2ccccc2)CC1)=N/Nc1ccccc1`, the growth inhibition was 13.7%.
Consider `CCCCCC(C)(O)CCC` (centres undefined), for which the growth inhibition was -3.55%.
Next, `CCOC(=O)CN1C(=O)CSC1=S`: 31.1%; `CC1(C)CC2(C)Sc3ccccc3N2C(=S)N1` (centres undefined): 17.9%.
Regarding `O=[N+]([O-])c1cccc2c1ccc1nonc12`, the growth inhibition is 20.5%.
Take `CC1=NOC(C)(O)/C1=N/O` (centres undefined): the growth inhibition was -21.3%.
Turning to `Cc1cc(Br)ccc1NC1=CC(=O)C(=O)c2ccccc21`, the growth inhibition was 32.1%.
Regarding `NC(=O)C(Cc1ccccc1)NC(=O)C1CCCN1` (centres undefined), the growth inhibition is 24.6%.
`OCC(O)Cn1cnc2c(NO)ncnc21` (centres undefined): the growth inhibition was 11.1%.
`O=C(O)COc1ccc(I)cc1I`: the growth inhibition is 19.2%.
Turning to `CCCCNCCS`, the growth inhibition was 8.5%.
`COC1(c2ccc(C)cc2)c2cccc3cccc(c23)C1(O)c1ccc(C)cc1` (centres undefined): the growth inhibition is 9.9%.
Turning to `C[N+]([O-])(C/C=C/c1ccccc1)c1ccccc1` (centres undefined), the growth inhibition was -2.7%.
Next, `NNC(=O)Nc1ccccc1`: -3.15%; `OCC[N+]1(CCO)CCOCC1`: 6.2%.
As for `CCO/C=C1/C(=O)N(C)c2c1c(=O)n(C)c(=O)n2C`, the growth inhibition was -5.15%.
Next, `Cc1nc2ccccc2[nH]1`: 8.8%; `Cc1cccc(NC(=O)CSc2nnc(Cc3ccccc3)o2)c1`: -28.2%; `Cc1ccc(S(=O)(=O)n2ccnc2)cc1`: -25.9%.
Consider `CCCCCCCCCCCC1=C(O)C(=O)C(I)=C(O)C1=O`, for which the growth inhibition was 54.7%.
Take `C[C@@]12CCC[C@H]1[C@@H]1CC=C3C[C@@H](S)CC[C@]3(C)[C@H]1CC2`: the growth inhibition is -13.7%.
Turning to `C[Si](Cn1ccc(=O)n(C[Si](C)(c2ccccc2)c2ccccc2)c1=O)(c1ccccc1)c1ccccc1`, the growth inhibition is 15.2%.
Turning to `COc1ccc(C2CC(=O)NC2=O)cc1OC` (centres undefined), the growth inhibition is -5.65%.
For the compound `O=C(O)/C=N\Nc1nc2ccccc2[nH]1`, the growth inhibition was 6.8%.
Consider `CCC(=O)OCCSCCOC(=O)CC`, for which the growth inhibition is -15.8%.
Next, `CC(C)[Si](C#CC[Si](C(C)C)(C(C)C)C(C)C)(C(C)C)C(C)C`: -9.35%.
